4 molecules from PubChem BioAssay (NCI) can be followed below.

Some test systems named below: HOP-92 NSCLC; K-562 leukemia; MALME-3M melanoma; RXF 393 renal; SK-MEL-28 melanoma; SK-MEL-2 melanoma; SN12C renal; TK-10 renal; A498 renal; RPMI-8226 leukemia; OVCAR-3 ovarian; BT-549 breast; MDA-MB-435 melanoma; HCC-2998 colon; UACC-257 melanoma; CAKI-1 renal.
Common to all, as to experiment: NCI-60 one-dose screen, 48 h (100 = growth as untreated, 0 = no growth, -100 = all killed)
Settings in all cases: 10 µM

Each structure is given as a SMILES string. The panel holds about 83,000 compounds, 20% with a hit somewhere; the sample as a whole holds those more often.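 The test compound was applied at a single concentration to cells in 96-well plates for 48 hours, and percent growth was recorded.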 Unmarked numbers belong to inactive results. Activity calls are given as the source filed them. The calls were made as follows: active = growth percent below 10; inactive = the rest.

As to `CC(=O)O[C@@H]1C[C@H]2O[C@@H]3C=C(C)CC[C@]3(C)[C@]1(C)[C@]21CO1`, the growth with HOP-92 NSCLC was 16.8%; with K-562 leukemia, 4.68% (active); with MALME-3M melanoma, 5.52% (active); with RXF 393 renal, 4.11% (active); with SK-MEL-28 melanoma, -1.27% (active); in the assay on SK-MEL-2 melanoma, -3.89% (active). Moreover, the growth is 20.7% in the assay on SN12C renal; 66.6% in the assay on TK-10 renal; 34.6% in the assay on A498 renal; -14.7% (active) in the assay with RPMI-8226 leukemia; 14.7% in the assay with OVCAR-3 ovarian; -14.3% (active) with BT-549 breast. Besides, the growth in the assay with MDA-MB-435 melanoma is 2.02% (active); in the assay on HCC-2998 colon, 8.92% (active).
Consider `CN1C(=O)[C@]23SSC1(C)C(=O)N2[C@H]1Nc2ccccc2C1([C@@]12c4ccccc4N[C@@H]1N1C(=O)C4(C)SS[C@]1(C(=O)N4C)[C@H]2O)[C@@H]3O` (stereo not given in full), for which the growth in the assay on K-562 leukemia is 2.18% (active); with MALME-3M melanoma, -81.5% (active); with RXF 393 renal, -93.3% (active); in the assay with UACC-257 melanoma it was -96.9% (active); with SK-MEL-28 melanoma it was -96.5% (active); in the assay with SN12C renal it was -96.1% (active). For the same molecule, the growth with TK-10 renal was -95.7% (active); with CAKI-1 renal, -99.8% (active); in the assay on RPMI-8226 leukemia, -16.9% (active); in the assay on BT-549 breast, -99.5% (active); with MDA-MB-435 melanoma, -94.3% (active); in the assay with HCC-2998 colon it was -83.8% (active).
Regarding `CC1=C[C@H]2O[C@@H]3C[C@H]4OC(=O)/C=C\C=C\[C@H]([C@@H](C)O)OCC/C(C)=C/C(=O)OC[C@@]2(CC1)[C@]4(C)[C@]31CO1`, the growth with HOP-92 NSCLC is -19.1% (active); in the assay with K-562 leukemia, -6.8% (active); in the assay with MALME-3M melanoma, -65.9% (active); with RXF 393 renal, -70.5% (active); in the assay on SK-MEL-28 melanoma, -38.6% (active); with SK-MEL-2 melanoma, -61.1% (active). In addition, the growth was -16.1% (active) in the assay on SN12C renal; -24.5% (active) in the assay with TK-10 renal; -80.8% (active) in the assay with A498 renal; -30.5% (active) with RPMI-8226 leukemia; -19.2% (active) in the assay with OVCAR-3 ovarian; -28.6% (active) with BT-549 breast. Besides, the growth with MDA-MB-435 melanoma was -83.5% (active); with HCC-2998 colon it was -55.6% (active).
Regarding `CN(CCF)/N=N/c1nc[nH]c1C(N)=O`, the growth in the assay on HOP-92 NSCLC was 77.9%; in the assay with K-562 leukemia it was 22.2%; in the assay on MALME-3M melanoma, 37.5%; with RXF 393 renal, 76.6%; with UACC-257 melanoma, 53.8%; in the assay on SK-MEL-28 melanoma it was 49.3%. The growth is -20.9% (active) with SK-MEL-2 melanoma; 48.4% in the assay on SN12C renal; 25.2% in the assay on TK-10 renal; 14.1% in the assay with CAKI-1 renal; 87% in the assay with A498 renal; 25.5% in the assay on RPMI-8226 leukemia. For the same molecule, the growth is 85.8% with BT-549 breast, 39.6% with MDA-MB-435 melanoma and 38.7% with HCC-2998 colon.
